# Assay results taken from PubChem BioAssay (EPA / NIEHS).
# Where “and” joins values, the source holds several entries; their conditions need not be identical. Equal entries are not always repeated. Inconclusive results are not listed. Some structures have more than one record in an assay (separate samples or runs), and their calls can disagree. Calls of active or inactive are those of the source. The calls were made as follows, unless noted: active = hit-call score of the fitted dose curve at least 0.9, where 1 is the maximum; inactive = score below 0.9.
# Assays:
# [1] = ATG_TAL_CIS: Attagene CIS-FACTORIAL HepG2 Assay for human TAL Basal Promoter (AID 2282966); conditions: HepG2 Attagene cis-factorial TAL promoter reporter; actives raise or lower the signal;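 also: background control endpoint measuring basal TAL promoter reporter mRNA not a specific factor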
# Procedure, shortened: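 Transiently transfected HepG2 (cis-regulated reporter units), 24 h treatment, mRNA read by fluorescent CE after RT-PCR; bidirectional fit, DMSO baseline.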
# [2] = ATG_TGFb_CIS: Attagene CIS-FACTORIAL HepG2 Assay for human Transforming Growth Factor (TGF) (AID 2282967); conditions: HepG2 Attagene CIS TGFb reporter, mRNA transcription; actives raise or lower the signal
# Procedure, shortened: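 Transcript-level reporter readout: HepG2 transfectants, 24 h exposure, RNA to cDNA, reporter-specific PCR, fluorescent primer extension, capillary sizing against ROX standards. Gain- or loss-of-signal relative to DMSO.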
# [3] = ATG_VDRE_CIS: Attagene CIS-FACTORIAL HepG2 Assay for human Vitamin D Receptor Element (VDRE) (AID 2282968); conditions: HepG2 VDRE cis-reporter transcription, actives raise or lower the signal
# Procedure, shortened: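 Readout is VDRE-driven reporter mRNA reflecting endogenous factor activity in human HepG2 cells, sampled 24 h post-dose. Quantification used labelled RT-PCR products separated by capillary electrophoresis; bidirectional analysis relative to DMSO.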
# [4] = target: Estrogen receptor (Homo sapiens) (UniProt P03372); assay: ATG_ERa_TRANS: Attagene TRANS-FACTORIAL HepG2 Assay for human Estrogen Receptor alpha (ERa) (AID 2282970; active = hit-call score of the fitted dose curve at least 0.9, where 1 is the maximum); conditions: HepG2 Attagene TRANS ERa GAL4 reporter, mRNA
# Chain of Estrogen receptor (Homo sapiens) (P03372 whole entry, looked up, the tested form may be a part): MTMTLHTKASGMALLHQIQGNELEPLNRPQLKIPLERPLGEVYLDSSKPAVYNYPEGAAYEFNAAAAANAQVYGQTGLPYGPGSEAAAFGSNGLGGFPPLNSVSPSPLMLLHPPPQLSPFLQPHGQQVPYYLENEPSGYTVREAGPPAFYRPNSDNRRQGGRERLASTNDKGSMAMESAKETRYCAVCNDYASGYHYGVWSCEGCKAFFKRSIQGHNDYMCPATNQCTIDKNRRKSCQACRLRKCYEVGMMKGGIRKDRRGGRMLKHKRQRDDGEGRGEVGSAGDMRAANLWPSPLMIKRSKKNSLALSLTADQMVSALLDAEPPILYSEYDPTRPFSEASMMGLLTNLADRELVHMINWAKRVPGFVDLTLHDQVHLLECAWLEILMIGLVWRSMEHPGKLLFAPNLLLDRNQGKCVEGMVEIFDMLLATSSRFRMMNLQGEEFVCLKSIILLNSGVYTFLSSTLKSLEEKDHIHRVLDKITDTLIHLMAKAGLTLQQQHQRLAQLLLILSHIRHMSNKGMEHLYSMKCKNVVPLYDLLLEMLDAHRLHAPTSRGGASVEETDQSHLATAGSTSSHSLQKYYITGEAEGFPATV
# Procedure, shortened: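 One of 30 multiplexed endpoints from a HepG2 TRANS system, this one reports ERa-Gal4-driven reporter mRNA. Transcripts were quantified 24 hours post-dosing by fluorescent RT-PCR and capillary electrophoresis, with activity scored as induction over DMSO.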
# [5] = target: X-box-binding protein 1 (Homo sapiens) (UniProt P17861); assay: ATG_Xbp1_CIS: Attagene CIS-FACTORIAL HepG2 Assay for human X-box Binding Protein 1 (XBP1) (AID 2282972); conditions: HepG2 XBP1 cis-element reporter, Attagene multiplex; actives raise or lower the signal
# Chain of X-box-binding protein 1 (Homo sapiens) (P17861 whole entry, looked up): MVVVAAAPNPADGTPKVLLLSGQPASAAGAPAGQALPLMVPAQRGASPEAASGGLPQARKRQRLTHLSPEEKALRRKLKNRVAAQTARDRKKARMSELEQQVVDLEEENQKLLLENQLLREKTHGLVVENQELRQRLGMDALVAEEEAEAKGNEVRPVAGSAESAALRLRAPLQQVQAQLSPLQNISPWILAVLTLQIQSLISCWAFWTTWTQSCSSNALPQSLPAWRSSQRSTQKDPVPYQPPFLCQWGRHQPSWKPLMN
# Procedure, shortened: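 Changes in reporter transcript abundance, read by RT-PCR and capillary electrophoresis, reflect endogenous transcription factor activity. Transfected HepG2 cells received compound for 24 hours; DMSO defined baseline for bidirectional analysis.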
# [6] = target: Glucocorticoid receptor (Homo sapiens) (UniProt P04150); assay: ATG_GR_TRANS: Attagene TRANS-FACTORIAL HepG2 Assay for human Glucocorticoid Receptor (GR) (AID 2282978; active = hit-call score of the fitted dose curve at least 0.9, where 1 is the maximum;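 also: activators score as hits since higher reporter transcript over DMSO is fitted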); conditions: HepG2 Attagene TRANS GR reporter, mRNA transcription
# Chain of Glucocorticoid receptor (Homo sapiens) (P04150 whole entry, looked up, the tested form may be a part): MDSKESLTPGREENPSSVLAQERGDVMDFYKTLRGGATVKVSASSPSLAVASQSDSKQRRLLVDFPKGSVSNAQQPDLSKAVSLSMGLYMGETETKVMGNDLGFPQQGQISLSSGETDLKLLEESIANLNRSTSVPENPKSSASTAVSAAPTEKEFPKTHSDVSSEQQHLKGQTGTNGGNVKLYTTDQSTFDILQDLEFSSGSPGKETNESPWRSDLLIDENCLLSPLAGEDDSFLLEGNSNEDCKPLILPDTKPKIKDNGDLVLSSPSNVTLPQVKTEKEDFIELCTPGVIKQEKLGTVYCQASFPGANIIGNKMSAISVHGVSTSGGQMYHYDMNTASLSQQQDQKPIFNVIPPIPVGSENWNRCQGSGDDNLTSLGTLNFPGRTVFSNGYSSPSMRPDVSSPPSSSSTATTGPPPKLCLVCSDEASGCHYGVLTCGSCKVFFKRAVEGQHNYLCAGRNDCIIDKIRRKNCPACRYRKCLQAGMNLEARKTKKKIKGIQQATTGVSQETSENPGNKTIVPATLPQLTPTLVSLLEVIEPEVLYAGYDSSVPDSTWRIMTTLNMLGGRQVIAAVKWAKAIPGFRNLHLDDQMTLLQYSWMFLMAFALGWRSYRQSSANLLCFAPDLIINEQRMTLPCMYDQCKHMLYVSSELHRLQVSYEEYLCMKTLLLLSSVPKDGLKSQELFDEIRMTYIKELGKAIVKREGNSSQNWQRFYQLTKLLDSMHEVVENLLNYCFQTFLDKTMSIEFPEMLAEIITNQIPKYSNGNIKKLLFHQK
# Procedure, shortened: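 In this trans-factorial format, exogenous NR-GAL4 chimeric proteins in transfected HepG2 cells regulate GAL4-UAS reporter transcription. After 24 h treatment, reporter mRNA induction relative to DMSO is read by RT-PCR and capillary electrophoresis.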
# [7] = target: Nuclear receptor subfamily 1 group I member 3 (Homo sapiens) (UniProt Q14994); assay: ATG_CAR_TRANS: Attagene TRANS-FACTORIAL HepG2 Assay for human Constitutive Androstane Receptor (CAR) (AID 2282969; active = hit-call score of the fitted dose curve at least 0.9, where 1 is the maximum;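 also: activators raise reporter mRNA above DMSO so AC50 marks induction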); conditions: HepG2 Attagene TRANS-FACTORIAL CAR reporter
# Chain of Nuclear receptor subfamily 1 group I member 3 (Homo sapiens) (Q14994 whole entry, looked up, the tested form may be a part): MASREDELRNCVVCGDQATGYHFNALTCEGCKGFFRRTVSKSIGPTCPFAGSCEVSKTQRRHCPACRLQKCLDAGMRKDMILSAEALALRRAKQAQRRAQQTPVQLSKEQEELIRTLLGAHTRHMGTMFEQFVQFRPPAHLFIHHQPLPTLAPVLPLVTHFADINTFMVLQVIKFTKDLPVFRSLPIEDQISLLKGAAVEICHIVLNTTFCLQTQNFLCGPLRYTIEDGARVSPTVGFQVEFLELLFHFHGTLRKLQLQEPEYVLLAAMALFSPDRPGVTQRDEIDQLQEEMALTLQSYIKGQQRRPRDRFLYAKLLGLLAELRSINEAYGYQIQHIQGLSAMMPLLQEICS
# Procedure, shortened: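 Signal is reporter mRNA induction relative to DMSO, measured 24 h after dosing by RT-PCR with fluorescent primer extension and capillary electrophoresis. Human HepG2 liver cells carried transiently transfected chimeric NR-Gal4/GAL4-UAS reporter constructs.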
# [8] = target: Estrogen-related receptor gamma (Homo sapiens) (UniProt P62508); assay: ATG_ERRg_TRANS: Attagene TRANS-FACTORIAL HepG2 Assay for human Estrogen-Related Receptor gamma (ERRg) (AID 2282977; active = hit-call score of the fitted dose curve at least 0.9, where 1 is the maximum;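 also: hits increase reporter signal over DMSO so potencies reflect activators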); conditions: HepG2 Attagene TRANS reporter, ERRg transactivation
# Chain of Estrogen-related receptor gamma (Homo sapiens) (P62508 whole entry, looked up, the tested form may be a part): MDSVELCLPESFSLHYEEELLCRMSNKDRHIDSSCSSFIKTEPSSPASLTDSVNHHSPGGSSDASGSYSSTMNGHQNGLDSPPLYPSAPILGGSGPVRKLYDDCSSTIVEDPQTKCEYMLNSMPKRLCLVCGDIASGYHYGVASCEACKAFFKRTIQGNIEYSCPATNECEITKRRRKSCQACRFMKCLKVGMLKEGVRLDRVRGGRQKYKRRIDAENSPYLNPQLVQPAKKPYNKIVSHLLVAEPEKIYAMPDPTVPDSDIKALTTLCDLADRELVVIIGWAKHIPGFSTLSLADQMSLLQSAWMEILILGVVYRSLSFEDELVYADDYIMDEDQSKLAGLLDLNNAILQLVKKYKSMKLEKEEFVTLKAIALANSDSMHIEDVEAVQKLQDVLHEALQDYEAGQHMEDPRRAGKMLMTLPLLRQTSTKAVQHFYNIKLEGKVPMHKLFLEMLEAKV
# Procedure, shortened: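 Induction of reporter transcripts through a chimeric NR-Gal4 protein is quantified in transfected human HepG2 liver cells after 24 h chemical exposure, using RT-PCR with capillary electrophoresis detection and DMSO as baseline.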
# [9] = target: Steroid hormone receptor ERR1 (Homo sapiens) (UniProt P11474); assay: ATG_ERRa_TRANS: Attagene TRANS-FACTORIAL HepG2 Assay for human Estrogen-Related Receptor alpha (ERRa) (AID 2282971; active = hit-call score of the fitted dose curve at least 0.9, where 1 is the maximum); conditions: HepG2 Attagene TRANS reporter, ERRa transactivation
# Chain of Steroid hormone receptor ERR1 (Homo sapiens) (P11474 whole entry, looked up, the tested form may be a part): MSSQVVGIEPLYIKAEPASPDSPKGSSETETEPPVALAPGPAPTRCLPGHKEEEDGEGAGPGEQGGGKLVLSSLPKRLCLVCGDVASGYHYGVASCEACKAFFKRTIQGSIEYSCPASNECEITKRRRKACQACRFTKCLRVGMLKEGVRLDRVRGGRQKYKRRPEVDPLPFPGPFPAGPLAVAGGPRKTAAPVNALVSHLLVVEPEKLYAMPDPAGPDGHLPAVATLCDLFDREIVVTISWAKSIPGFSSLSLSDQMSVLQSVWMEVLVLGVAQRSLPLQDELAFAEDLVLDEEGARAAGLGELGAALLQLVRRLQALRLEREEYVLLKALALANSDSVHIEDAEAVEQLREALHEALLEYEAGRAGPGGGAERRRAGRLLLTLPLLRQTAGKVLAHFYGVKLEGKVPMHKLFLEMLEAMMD
# Procedure, shortened: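 HepG2 cells transiently transfected with multiplexed GAL4-UAS reporter units reading chimeric ERRa-Gal4 activity; 24 h compound exposure. Reporter mRNA measured by RT-PCR, 6-FAM labelling, HpaI digest and capillary electrophoresis; gain of signal fitted versus DMSO baseline.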
compound,measurement,setting,value
Cc1cc(F)ccc1-c1cc(N2CC[C@@H](O)[C@H]2CO)ncc1N(C)C(=O)C(C)(C)c1cc(C(F)(F)F)cc(C(F)(F)F)c1,outcome,[1],inactive
same,outcome,[2],inactive
same,outcome,[3],inactive
same,outcome,[4],inactive
same,outcome,[5],inactive
same,outcome,[6],inactive
O=C=NCCCCCCN=C=O,outcome,[1],inactive
same,outcome,[2],inactive
same,outcome,[3],inactive
same,outcome,[4],inactive
same,outcome,[5],inactive
CCCCCc1ccc(N)cc1,outcome,[1],inactive
same,outcome,[2],inactive
same,outcome,[3],inactive
same,outcome,[7],inactive
same,AC50,[4],12.2 µM (active) [middle of 4 runs]
same,outcome,[5],inactive
NCc1cccc(C2CCN(C(=O)c3ccc(C#Cc4ccccc4F)o3)CC2)c1,outcome,[1],inactive
same,outcome,[2],inactive
same,AC50,[3],14.3 µM (active)
same,AC50,[4],9.53 µM (active)
same,AC50,[5],14 µM (active)
CN(C)C(=O)C1(N2CCCCC2)CCN(CC[C@@]2(c3ccc(Cl)c(Cl)c3)CN(C(=O)c3ccccc3)CCO2)CC1,outcome,[1],inactive
same,outcome,[2],inactive
same,outcome,[3],inactive
same,outcome,[4],inactive
same,outcome,[5],inactive
same,outcome,[8],inactive
same,outcome,[6],inactive
c1ccc(C[n+]2cccc3ccccc32)cc1,outcome,[2],inactive
same,outcome,[3],inactive
same,outcome,[4],inactive
same,outcome,[9],inactive
same,outcome,[5],inactive
same,outcome,[8],inactive
same,outcome,[6],inactive
COc1cc(C(=O)NC2CCN(C)CC2)ccc1Nc1ncc2c(n1)N(C1CCCC1)CC(F)(F)C(=O)N2C,outcome,[2],inactive
same,AC50,[3],3.09 µM (active)
same,outcome,[4],inactive
same,AC50,[5],2.31 µM (active)
same,outcome,[6],inactive
CCO[Si](CCCNC(N)=O)(OCC)OCC,outcome,[2],inactive
same,outcome,[3],inactive
same,outcome,[4],inactive
same,outcome,[5],inactive
same,outcome,[8],inactive
same,outcome,[6],inactive
CCCCCCCCCCCC[N+](C)(C)C,outcome,[2],inactive
same,outcome,[3],inactive
same,AC50,[5],33.4 µM (active)
same,outcome,[5],inactive
same,outcome,[6],inactive
OC12N=C(c3ccccc3)SC1Cc1cc(Cl)ccc12 (stereo unspecified),outcome,[2],inactive
same,outcome,[3],inactive
same,AC50,[4],3.97 µM (active)
same,outcome,[9],inactive
same,outcome,[5],inactive
same,outcome,[8],inactive
CCCCOC(=O)CC(CC(=O)OCCCC)(OC(C)=O)C(=O)OCCCC,outcome,[2],inactive
same,AC50,[3],8 µM (active) and 4.3 µM (active)
same,outcome,[5],inactive
same,outcome,[6],inactive
O=c1[nH]sc2ccccc12,outcome,[2],inactive
same,outcome,[3],inactive
same,outcome,[7],inactive
same,outcome,[4],inactive
same,AC50,[5],52.9 µM (active)
same,outcome,[8],inactive
O=C1O[C@H]([C@@H](O)CO)C(O)=C1O,outcome,[2],inactive
same,outcome,[5],inactive
same,outcome,[6],inactive
O=C1c2ccccc2C(=O)N1CCc1noc(-c2ccc(CN3CCCCCC3)s2)n1,outcome,[2],inactive
same,outcome,[5],inactive
Cc1cn([C@H]2C[C@H](N=[N+]=[N-])[C@@H](CO)O2)c(=O)[nH]c1=O,outcome,[2],inactive
same,outcome,[3],inactive
same,outcome,[9],inactive
same,outcome,[5],inactive
same,outcome,[8],inactive
same,outcome,[6],inactive
OCCO,outcome,[2],inactive
same,outcome,[3],inactive
same,outcome,[4],inactive
same,outcome,[5],inactive
CCOC(=O)O[C@H](C)OC(=O)c1ccc2c(c1)cc(C(=O)NC1CCN(C(C)C)CC1)n2Cc1cc(-c2ccc(Cl)s2)on1,outcome,[2],inactive
same,outcome,[3],inactive
same,outcome,[4],inactive
same,outcome,[5],inactive
same,outcome,[6],inactive
Cc1cc2c(cc1C(F)(F)F)N(C(=O)Nc1ccc(Oc3cccnc3C)nc1)CC2,outcome,[2],inactive
same,outcome,[3],inactive
same,outcome,[5],inactive
same,outcome,[8],inactive
same,outcome,[6],inactive
CCCCCCCCCC(=O)O,outcome,[2],inactive
same,outcome,[3],inactive
same,outcome,[9],inactive
same,outcome,[5],inactive
same,outcome,[6],inactive
O=CCCCC=O,outcome,[2],inactive
same,outcome,[3],inactive
same,outcome,[4],inactive
same,outcome,[9],inactive
same,outcome,[5],inactive
same,outcome,[8],inactive
same,outcome,[6],inactive
CC[C@@H]1C[C@H](N(Cc2cc(C(F)(F)F)cc(C(F)(F)F)c2)C(C)=O)c2cc(C(F)(F)F)ccc2N1C(=O)OC(C)C,outcome,[2],inactive
same,AC50,[3],0.119 µM (active)
same,outcome,[7],inactive
same,AC50,[4],100 µM (active)
same,outcome,[5],inactive
same,AC50,[6],100 µM (active)
